Pol kappa inh-1: blocks human DNA polymerase kappa activity | Q9UBT6 | purified Pol kappa, fluorescent DNA synthesis assay, 10 min | AID 588579 | Potency, µM (highest dose often 107 µM), for inactives: at the highest dose activity, negative = inhibition, most hits filed as inhibitors | actives 0.53% (n = 400,000); also: % is scaled to controls: 0 for no effect and ±100 for the full control effect
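Kinetic fluorescence screen: compound preincubated 15 min RT with 10 nM enzyme; 50 nM substrate (final) initiates; reads at 0/10 min.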
Pol beta inh: DNA polymerase beta (human) inhibition; Potency, µM (top dose mostly 114 µM), without a hit: at the top dose activity change, negative = inhibition, hits mostly inhibitors; actives 1.3% (n = 340,000); P06746; Pol beta primer extension/strand displacement, fluorescence kinetic; also: % is scaled to controls: 0 for no effect and ±100 for the full control effect
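Pol beta (10 nM) and compounds were preincubated 15 min at room temperature, then 50 nM substrate (final) started primer extension/strand displacement. Reads were taken at 0 and 10 min; concentration-response data were fitted to a four-parameter Hill equation.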
Pol eta inh-1: blocks human DNA polymerase eta activity; Q9Y253; AID 588591; Potency, µM (top dose mostly 114 µM), for the others: top-dose activity change, negative = inhibition, most hits filed as inhibitors; actives 1.2% (n = 390,000); recombinant Pol eta, fluorescent DNA replication assay; also: % is scaled to controls: 0 for no effect and ±100 for the full control effect
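Fluorescent replication assay: 50 nM final substrate added after a 15 min room-temperature compound preincubation with 10 nM enzyme. Signal taken at 0 min and again at 10 min.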
WRN helicase inh-1: blocks human WRN helicase | WRN helicase unwinding, fluorescent forked duplex, kinetic | Q14191 | AID 651768 | actives 0.46% (n = 360,000) | Potency, µM (highest dose often 114 µM), for the others: at the highest dose activity change, negative = inhibition, hits mostly inhibitors; also: % is scaled to controls: 0 for no effect and ±100 for the full control effect; nearly all actives have a fitted effect of over 55% in size
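Enzyme (20 nM final) and test compound sit together 15 min at room temperature before substrate addition. Substrate is a single-forked duplex oligonucleotide (100 nM) labelled with fluorophore and quencher, with 2 mM ATP; helicase unwinding raises red fluorescence, read kinetically.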
Pol iota inh: blocks human DNA polymerase iota activity | AID 588590 | actives 1% (n = 390,000) | Potency, µM (highest dose often 115 µM), for the others: at the top dose activity, negative = inhibition, usual class: inhibitors | Pol iota fluorescent replication assay, 10 min | Q9UNA4
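Pol iota at 10 nM preincubated 15 min with compounds at room temperature; reaction started with fluorescent substrate, 50 nM final. Fluorescence read kinetically at 0 and 10 min; buffer-only wells as negative control.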
FEN1 inh-1: inhibitors of human flap endonuclease 1; P39748; Recombinant FEN1 flap cleavage, fluorescence, 15 min; Potency, µM (doses to about 114 µM), for inactives: at the highest dose activity change, negative = inhibition, actives largely listed as inhibitors; actives 0.35% (n = 390,000); AID 588795; also: % is scaled to controls: 0 for no effect and ±100 for the full control effect; nearly all actives have a fitted effect of over 65% in size
Target sequence (P39748 whole entry, looked up): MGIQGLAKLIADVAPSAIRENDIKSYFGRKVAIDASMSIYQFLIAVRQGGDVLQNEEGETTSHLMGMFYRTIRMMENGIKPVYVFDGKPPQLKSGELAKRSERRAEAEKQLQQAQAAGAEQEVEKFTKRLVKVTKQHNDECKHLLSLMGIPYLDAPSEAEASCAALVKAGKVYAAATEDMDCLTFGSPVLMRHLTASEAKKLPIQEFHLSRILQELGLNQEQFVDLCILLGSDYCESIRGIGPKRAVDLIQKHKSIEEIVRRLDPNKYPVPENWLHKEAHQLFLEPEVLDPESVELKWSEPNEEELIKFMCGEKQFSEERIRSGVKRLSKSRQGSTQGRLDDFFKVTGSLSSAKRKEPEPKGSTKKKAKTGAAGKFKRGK
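In this screen, 50 nM flap DNA substrate was added to 10 nM FEN1 pretreated with compound for 15 min at room temperature; cleavage was followed with reads at 0 and 15 min, and Hill fitting gave concentration–response parameters.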
Pol kappa inh-2: Pol kappa (human) inhibition, cherry-pick confirmation. shares compounds with Pol eta inh-1. purified Pol-kappa, fluorescent strand-displacement substrate. Potency, µM, actives largely listed as inhibitors. actives 76% (n = 920). AID 720501
Pol eta inh-2: Pol eta (human) inhibition, cherry-pick confirmation; shares compounds with Pol eta inh-1; Pol eta primer extension, TAMRA/BHQ fluorescence, 10 min; Potency, µM, usual class: inhibitors; actives 64% (n = 2,600); AID 720502
FEN1 inh-2: FEN1 inhibition, cherry-pick retest. shares compounds with FEN1 inh-1. FEN1 flap cleavage, TAMRA/BHQ2 fluorogenic DNA substrate. Potency, µM, hits mostly inhibitors. actives 79% (n = 880). AID 720498; also: nearly all actives have a fitted effect of over 60% in size
WRN helicase inh-2: confirmation of human WRN helicase inhibitors; shares compounds with WRN helicase inh-1; AID 720497; WRN helicase DNA unwinding, fluorescence kinetic; Potency, µM (titrated, usually from 57.1 µM), for inactives: at the top dose activity, negative = inhibition, actives largely listed as inhibitors; actives 63% (n = 610); also: nearly all actives have a fitted effect of over 65% in size
TO displacement: counter-screen for WRN helicase inhibitors: DNA binding; thiazole orange DNA binding displacement, fluorescence; shares compounds with WRN helicase inh-1; Potency, µM (series often up to 57.1 µM), inactives show at the highest dose activity change, negative = inhibition, most hits filed as inhibitors; actives 10% (n = 610);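 also: drop in dye fluorescence marks compound binding to DNA; % is scaled to controls: 0 for no effect and ±100 for the full control effect; nearly all actives have a fitted effect of over 60% in size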
BLM helicase inh: blocks human BLM helicase in WRN counterscreen; shares compounds with WRN helicase inh-1; Potency, µM (titrated, usually from 57.1 µM), for the others: top-dose activity change, negative = inhibition, usual class: inhibitors; actives 60% (n = 610); Recombinant BLM helicase DNA unwinding, red fluorescence; also: nearly all actives have a fitted effect of over 60% in size
Numbers without * were called inactive; i = inactive; u = inconclusive; x = no result shown; ! = a repeat was not active; [ ] = dose if it differs, or a comment. Shown are actives, neighbours in structure and some others; about 2.4% of the full set was active somewhere. Calls follow the shape of the dose curve; as a rule, active = well fitted curve in the direction sought with a large enough effect; inconclusive = small, poorly fitted or top-dose-only effect, or another doubt; inactive = no such curve, though single readings can be large; an effect the other way counts as inactive or inconclusive. Potency is read from the fitted curve at half-maximal effect.

SMILES	Pol kappa inh-1	Pol beta inh	Pol eta inh-1	WRN helicase inh-1	Pol iota inh	FEN1 inh-1	Pol eta inh-2	FEN1 inh-2	others
CCOc1ccc(NC(=O)Cn2c(=O)c(CNc3ccc(OC)cc3)cc3ccc(OC)cc32)cc1	-3%	20%	-8%	x	-6%	-10%	x	x
COc1ccc2c(c1)C=C/C2=C\c1ccc(N(C)C)cc1	-9%	x	x	x	7%	-20%	x	x
Cc1cccc(C(=O)N=c2c(C#N)cc3c(=O)n4cccc(C)c4nc3n2Cc2ccco2)c1	28µM*	20µM*	4.5µM*	25µM*!	8.9µM*	-15%	43*	x	WRN helicase inh-2=24µM*;TO displacement=-29%;BLM helicase inh=u
Oc1ccc(/C=N/Nc2ncnc3c2ncn3Cc2ccccc2)cc1O	u	3.5µM*	3.2µM*	u	2.2µM*	2%	48*	x	WRN helicase inh-2=7.6µM*;TO displacement=19µM*;BLM helicase inh=2.4µM*
COc1ccc(CN2CCn3ncc(C(=O)Nc4ccccc4)c3C2=O)cc1	-5%	2%	-6%	-15%[57.1 µM]	11%	-9%	x	x
O=C(O)c1cccc(N2C(=O)c3ccc4c5c(ccc(c35)C2=O)C(=O)N(c2cccc(C(=O)O)c2)C4=O)c1	-10%	u	u	-5%[11.6 µM]	u	u	x	x
N#Cc1c(-c2ccc(Cl)c([N+](=O)[O-])c2)no[n+]1[O-]	x	x	x	x	x	x	76*	x	WRN helicase inh-2=19µM*;TO displacement=-13%;BLM helicase inh=22µM*
O=C(Nc1ccc(O)c2c(=O)cc(-c3ccccc3Cl)oc12)c1cc(Cl)cc(Cl)c1	-26%	x	x	x	13%	11%	x	x
Cc1nnc(SCC(=O)NCc2ccco2)[nH]c1=O	u	0%	32µM*	-24%[57.1 µM]	u	1%	30*	x
Cn1cnc([N+](=O)[O-])c1S(=O)(=O)Oc1cccc2ccccc12	-15%	x	-5%	-88%	u	4%	x	x	WRN helicase inh-2=u;TO displacement=-7%;BLM helicase inh=u
COc1cc(OC)c2c(=O)c(-c3ccccc3)coc2c1	4%[60.1 µM]	x	x	x	x	x	x	x
COc1ccc(-c2nsc(NC(=O)COc3ccc(C)c(C)c3)n2)cc1	-1%	19%	-2%	x	-5%	14%	x	x
C=CCN1C(=O)/C(=C/C=C2/N(CC)c3ccc(S(=O)(=O)N(C)C)cc3N2CC)SC1=S	-18%	4.5µM*	45µM*	5.3µM*	u	u	38*	x	WRN helicase inh-2=9.6µM*;TO displacement=i;BLM helicase inh=9.6µM*
Cn1nc(-c2ccc(OCC(=O)Nc3ccc(Cl)cc3)cc2)c2ccccc2c1=O	-19%	7.9µM*	-11%	x	-6%	u	x	34*	Pol kappa inh-2=42*
O=C(O)c1ccc(S(=O)(=O)N(Cc2ccccc2)Cc2ccccc2)cc1	-7%	8%	3%	3%[57.1 µM]	-10%	-12%	x	x
N#C/C(=C\c1ccc(-c2ccc(C(=O)O)cc2)o1)c1nc2ccccc2[nH]1	u	u	28µM*	u	32µM*	45µM*	34*	x	Pol kappa inh-2=13*;WRN helicase inh-2=19µM*;TO displacement=179%;BLM helicase inh=24µM*
Cc1cc2nc3c(=O)[nH]c(=O)nc-3n(CC(O)C(O)C(O)COP(=O)(O)O)c2cc1C (stereo unspecified)	-13%[60.1 µM]	x	x	x	x	x	x	x
NC(=O)c1ccc(N=Cc2ccc([N+](=O)[O-])s2)cc1	-34%	u	32µM*	-3%	50µM*	u	u	6.7*
Cc1c(NC(=O)C(C)OC(=O)c2ccc([N+](=O)[O-])s2)c(=O)n(-c2ccccc2)n1C (stereo unspecified)	u	10µM*	50µM*	0%[11.6 µM]	u	-2%	u	6*
Cc1cccc(-c2n[nH]c(=S)n2/N=C/C=C/c2ccco2)c1	45µM*	u	79µM*	-21%[57.1 µM]	13µM*	u	u	x
Cc1ccc(NC(=O)CCCn2c3ccccc3c(=O)c3cc(C)ccc32)c(Br)c1	-7%	u	-24%	x	9%	-23%	x	x
CC1=NN(c2ccc(F)cc2)C(=O)C1C(c1cccc(O)c1)c1c(C)[nH]n(-c2ccc(F)cc2)c1=O (stereo unspecified)	-1%	-3%	-15%	u	-91%	-29%	x	x	WRN helicase inh-2=-18%;TO displacement=-20%;BLM helicase inh=-14%
O=C(N/N=C/c1ccc2c(c1)OCO2)c1ccc2c(c1)OCCO2	1%	-1%	-25%	-22%[57.1 µM]	-7%	-4%	x	x
O=c1c(C(c2ccc(O)cc2)c2c(O)nc3n(c2=O)CCS3)c(O)nc2n1CCS2	-40%	3%	20µM*	15µM*	-26%	-2%	u	x	WRN helicase inh-2=u;TO displacement=-8%;BLM helicase inh=u
COc1cc2c(cc1OC)C(=O)C(c1ccc3c(c1)OCO3)CC2 (stereo unspecified)	x	x	-5%	5%	x	x	x	x
SMILES	Pol kappa inh-1	Pol beta inh	Pol eta inh-1	WRN helicase inh-1	Pol iota inh	FEN1 inh-1	Pol eta inh-2	FEN1 inh-2	others
CCN=c1scc(C)n1/N=C/c1ccc(O)c(O)c1O	22µM*	10µM*	6.3µM*	22µM*	8.9µM*	u	67*	u
CCN(CC)c1ccc(/C=C2\C(=O)c3ccc(C(=O)O)cc3C2=O)cc1	u	40µM*	7.9µM*	40µM*	u	40µM*	27*	x	WRN helicase inh-2=22µM*;TO displacement=124%;BLM helicase inh=u
O=C(O)CC(C(=O)O)N1C(=O)/C(=C/c2ccc(-c3nc4ccccc4s3)o2)SC1=S (stereo unspecified)	4.5µM*	10µM*	2.8µM*	28µM*	1µM*	35µM*	30*	60*	WRN helicase inh-2=22µM*;TO displacement=151%;BLM helicase inh=-14%
CC1CCc2onc(C(=O)N3CCN(c4cccc(C(F)(F)F)c4)CC3)c2C1 (stereo unspecified)	-9%	-1%	-15%	x	-7%	1%	x	x
COCCn1c(=O)sc2ccccc2c1=O	-8%	6%	-2%	u	89%	1%	x	x	WRN helicase inh-2=6%;TO displacement=-4%;BLM helicase inh=-11%
COc1ccc(/C=N/NC(=O)c2[nH]c3ccc(Cl)cc3c2-c2ccccc2)c(C(=O)O)c1OC	-6%	-20%	79µM*	u	27%	u	38*	38*

High-throughput results: PubChem BioAssay, National Center for Advancing Translational Sciences (NCATS)
